Screens as filed in PubChem BioAssay.
Lassa entry inh: qHTS for Inhibitors of binding or entry into cells for Lassa Virus. Lassa virus pseudotype entry inhibition, cell reporter. Potency, µM (titrated, usually from 37.9 µM), actives largely listed as inhibitors. hit rate 1.2% among 300,000; calls by dose curve; tested in HEK293 cells; further: nearly all actives have a fitted effect of over 50% in size
SARS PLP yeast: qHTS of Yeast-based Assay for SARS-CoV PLP | S. cerevisiae expressing SARS-CoV PLpro, growth rescue | Potency, µM (series often up to 32.9 µM), usual class: activators | hit rate 0.19% among 330,000 | AID 485353, 2010; calls by dose curve; further: nearly all actives have a fitted effect of over 55% in size
HCV inh: qHTS Assay for Inhibitors of Hepatitis C Virus (HCV). hit rate 3.4% among 340,000. Potency, µM (series often up to 41.8 µM), most hits filed as inhibitors. Huh7.5.1 HCVcc-Cre infection, luciferase reporter, 44 h; active means well fitted inhibition curve with a large enough effect; inconclusive means small, poorly fitted or top-dose-only effect, or another doubt; inactive means no such curve, though single readings can be large or run the other way
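Cells seeded at 1,000/well and cultured 4 h, then compounds added followed by HCVcc-Cre virus (~0.5 moi). After 44 h further culture, luciferase substrate was added, plates held 15 min at room temperature, and luminescence read for 15 sec.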
HCMV antiviral: qHTS Assay for inhibitors of the human cytomegalovirus (HCMV); HFF cells, HCMV-luciferase reporter, 72 h; active compounds read low; AID 1259415, 2018; hit rate 4.5% among 410,000; activity change, negative = inhibition, % at 57.5 µM; in the data active means activity change below about -60%; inconclusive means no clear call, values can overlap the other calls; inactive means above about -39%
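Two-dose cell screen: HFF monolayers treated with compounds and infected with luciferase-expressing HCMV at 1 PFU/cell, 72 h at 37C, then lysed for luciferase measurement.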
MARV entry inh: qHTS for inhibitors of binding or entry into cells for Marburg Virus. Potency, µM (doses to about 37.8 µM), most hits filed as inhibitors. hit rate 1.8% among 300,000. Marburg virus pseudotyped entry inhibition, cell reporter; calls by dose curve; tested in HEK293 cells
FMDV antiviral: High Throughput Screening for Foot and Mouth Disease Virus Antivirals; FMDV antiviral cell-based qHTS; Potency, µM (top dose mostly 57.9 µM), usual class: inhibitors; hit rate 1.2% among 410,000; AID 1159524, 2015; calls by dose curve; tested in HEK293T cells; further: read-out not given here; nearly all actives have a fitted effect of over 45% in size
A number is an active result; . = inactive; ? = inconclusive; / = no result given. Hits are enriched below; roughly 8% of the tested compounds scored in any of these assays.

SMILES	Lassa entry inh	SARS PLP yeast	HCV inh	HCMV antiviral	MARV entry inh	FMDV antiviral
O=S(=O)(NCC1CCCO1)c1ccc(Cl)c2ccccc12 (centres undefined)	/	/	/	-84.0	/	.
Cc1sc2nc(SCCN(C)C)n(-c3ccccc3)c(=O)c2c1-c1ccc(F)cc1	?	.	7.08µM	?	?	.
C[C@H]1C[C@@H](C)O[C@@]2(C1)C(=O)N(CC1CC1)c1ccccc12	/	/	/	/	.	/
N=c1n(CCN2CCCCC2)c2ccccc2n1CC(O)c1cccc(Br)c1 (centres undefined)	?	.	12.6µM	?	11.2µM	?
Cc1[nH]c2ccc3ncccc3c2c1C	?	.	11µM	.	.	.
Cc1ccc(S(=O)(=O)N2CCCCC2)cc1NC(=O)c1ccc2c(=O)n3c(nc2c1)CCCCC3	16µM	.	11µM	.	?	/
Cc1nn(Cc2ccc(Cl)cc2)c(C)c1NC(=O)C(c1ccccc1)c1ccccc1	.	.	?	-64	?	.
Cc1nc([N+](=O)[O-])c(C(=O)OCc2ccc(C#N)cc2)n1C	.	.	.	?	.	.
CCC(=NCc1ccc2c(c1)OCO2)c1c(O)n(C)c(=O)n(C)c1=O	?	.	?	-66	?	?
CCCCNc1c(-c2ccc(OC)c(Sc3ccc(OC)cc3)c2)nc2cnccn12	/	.	?	.	/	?
COc1ccc(/C=C/C(=O)NCCc2c[nH]c3ccccc23)cc1OC	/	.	.	.	/	.
CCOC(=O)CN=C/C(C(=O)Nc1nccs1)=C(/C)O	.	.	.	.	.	.
CC(C)NC(=O)c1ccc(-n2c(-c3ccccc3)cc3c2CCCC3)cc1	?	/	/	-68	/	.
Cc1cc(C)n(-c2nc3ccccc3nc2Nc2cccc(C)c2C)n1	.	/	/	.	.	.
CCN(C(=O)CN1CCN(c2cccc(C(F)(F)F)c2)CC1)c1c(N)n(Cc2ccccc2)c(=O)[nH]c1=O	?	.	.	.	.	?
CCn1cc(C(=O)NCCCO)c(=O)c2cc(F)c(N3CCN(C)CC3)cc21	/	.	.	.	/	.
N#Cc1ccc(CN2CC[C@@]3(CCCN(C(=O)c4cccc(F)c4)C3)C2)cc1	/	/	/	/	/	.
CCOC(=O)Nc1nc(-c2ccccc2)c(C(=O)c2ccc(Cl)cc2)s1	?	.	?	-67.4	?	.
CCOC(=O)CSc1nnc(-c2c[nH]c3ccccc23)n1CC	/	.	.	.	/	.
COc1cccc(-c2nc(Oc3cc(C)cc(C)c3)c3ccccc3n2)c1O	/	.	.	/	/	/
O=C(COc1nncc2ccccc12)Nc1ccc(F)c(F)c1	?	.	.	-101	.	.
O=C(Cc1ccc(-c2ccccc2)cc1)NNC(=S)NCc1ccco1	?	.	11µM	.	.	.
COc1cc(CN2CCC(C(=O)NC(c3ccc(F)cc3)c3ccc4ccccc4n3)CC2)cc(OC)c1 (centres undefined)	/	/	/	.	/	35µM
CC1N(C)c2cc(NC(=O)c3ccco3)ccc2C1(C)C (centres undefined)	?	.	.	-70	?	.
Cc1ccc(S(=O)(=O)c2cn(CC(=O)Nc3ccc(F)cc3)c3cc4c(cc3c2=O)OCO4)cc1	.	/	/	.	.	.
SMILES	Lassa entry inh	SARS PLP yeast	HCV inh	HCMV antiviral	MARV entry inh	FMDV antiviral
O=C(c1ccc(CSc2nc3ccncc3[nH]2)cc1)N1CCCCCC1	/	.	.	?	/	?
O=C(/C=C/c1cccs1)NNC(=O)c1ccccc1	/	.	.	.	/	.
CN(c1ccccc1)S(=O)(=O)c1cccc(NC(=O)CN2CCCc3ccccc32)c1	?	.	?	.	8.9µM	.
CC(Sc1nc2ccccc2c(=O)n1C)C(=O)Nc1ccc2c(c1)OCCO2 (centres undefined)	/	.	10µM	-80	/	?
COc1ccc2c(c1)c(CC(=O)Nc1c(C)cccc1C)c(C)n2C(=O)c1ccc(Cl)cc1	.	/	/	.	.	?
COC(=O)C/C=C/[C@@H](C)[C@@H](/C=N/OC[C@@H](O)COCc1ccco1)NS(=O)(=O)c1ccc(C)cc1	/	/	/	/	.	/
N#Cc1ccc(OCC(O)CN2CCN(c3ncc(C(F)(F)F)cc3Cl)CC2)cc1 (centres undefined)	?	.	?	-72	?	.
CC1(C(=O)Nc2cccc3c2CCCC3)CCN1C(=O)CCC1CCCC1 (centres undefined)	/	/	/	.	/	.
